Assay outcomes: PubChem BioAssay, National Center for Advancing Translational Sciences (NCATS)
SW480 rereplic = DNA re-replication induction in SW480 cells; SW480 DNA re-replication, Hoechst DNA content imaging, 48 h; Potency, µM (highest dose often 46.1 µM), for the others: at the top dose re-replication activation, most hits filed as activators; hit rate 1.8% among 340,000; AID 624297; also: % of control where 0% means no effect; nearly all actives have a fitted effect of over 55% in size
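Image-based read-out: total Hoechst fluorescence of nuclei (405 nm excitation, 500-530 nm emission), with hits raising the fraction of high-intensity nuclei. SW480 colon cells incubated 48 hr with compounds at 37 C.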
ALOX12 inh = inhibitors of human 12S-lipoxygenase ALOX12; P18054; purified 12hLO, xylenol orange hydroperoxide absorbance; Potency, µM (top dose mostly 108 µM), inactives show at the top dose activity change, negative = inhibition, most hits filed as inhibitors; hit rate 1.1% among 580,000; also: % is scaled to controls: 0 for no effect and ±100 for the full control effect
Target sequence (P18054 whole entry, looked up): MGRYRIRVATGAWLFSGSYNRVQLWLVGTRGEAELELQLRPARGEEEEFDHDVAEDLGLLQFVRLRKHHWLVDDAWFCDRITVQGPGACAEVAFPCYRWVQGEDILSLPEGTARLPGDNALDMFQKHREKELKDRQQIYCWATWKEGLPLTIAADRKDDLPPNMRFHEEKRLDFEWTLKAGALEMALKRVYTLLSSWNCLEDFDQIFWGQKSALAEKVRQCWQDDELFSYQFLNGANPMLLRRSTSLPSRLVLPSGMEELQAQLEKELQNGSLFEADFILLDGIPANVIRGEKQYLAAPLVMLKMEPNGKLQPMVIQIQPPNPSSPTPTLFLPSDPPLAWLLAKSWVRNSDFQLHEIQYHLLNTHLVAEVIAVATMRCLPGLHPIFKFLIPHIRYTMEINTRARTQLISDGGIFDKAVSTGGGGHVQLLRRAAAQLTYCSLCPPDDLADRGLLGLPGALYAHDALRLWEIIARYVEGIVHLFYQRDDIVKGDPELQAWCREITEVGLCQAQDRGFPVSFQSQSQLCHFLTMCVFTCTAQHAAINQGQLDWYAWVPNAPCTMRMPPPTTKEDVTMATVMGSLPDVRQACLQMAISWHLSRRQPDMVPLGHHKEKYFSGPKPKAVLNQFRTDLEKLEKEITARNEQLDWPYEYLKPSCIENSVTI
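Hydroperoxide product was detected by ferrous iron/xylenol orange as the 573 to 405 nm absorbance ratio. Arachidonic acid at 40 uM (final) was turned over for 30 min at room temperature by 150 nM human 12hLO, pH 7.0 Hepes buffer, after 15 min compound preincubation.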
KB-3-1 cytotox = KB-3-1 parental cell cytotoxicity; KB-3-1 viability, CellTiter-Glo ATP luminescence, 72 h; Potency, µM (top dose mostly 46.1 µM), most hits filed as cytotoxic; hit rate 1.4% among 400,000; AID 1347075; also: % is scaled to controls: 0 for no effect and ±100 for the full control effect; nearly all actives have a fitted effect of over 60% in size
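Multi-concentration cytotoxicity screen in KB-3-1 cells grown in DMEM lacking phenol red with 10% FBS. After 72 h at 37 °C with compound, ATP-dependent luminescence was recorded.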
PINK1 expr mod = PINK1 expression modulation; PINK1 immunofluorescence, high-content cytometry, 24 h; Potency, µM (top dose mostly 76.6 µM), for the others: at the highest dose activation (PINK1 increase), hits mostly activators; hit rate 0.2% among 410,000; active = well fitted activation curve with a large enough effect; inconclusive = small, poorly fitted or top-dose-only effect; cell line not stated here; also: % of control where 0% means no effect; nearly all actives have a fitted effect of over 65% in size
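Stable cell line treated 24 h with compounds at 5 concentrations (CCCP controls), then fixed and immunostained for PINK1 plus nuclear and cell stains; PINK1 immunofluorescence quantified by laser-scanning microplate cytometry.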
KB-V1 MDR tox = KB-V1 MDR subline cytotoxicity | KB-V1 MDR cells viability, CellTiter-Glo, 72 h | Potency, µM (highest dose often 46.1 µM), hits mostly cytotoxic | hit rate 3.4% among 400,000 | AID 1347076; also: % is scaled to controls: 0 for no effect and ±100 for the full control effect; nearly all actives have a fitted effect of over 60% in size
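Potencies derive from concentration-effect curves fitted to normalized luminescence (CellTiter-Glo) of KB-V1 cells treated for 72 h at 37 degrees C in phenol-red-free DMEM containing 10% FBS.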
MCF10A rereplic = inducers of DNA re-replication in MCF 10A breast cells; MCF 10A DNA re-replication, Hoechst nuclear intensity, 48 h; Potency, µM (series often up to 46.1 µM), inactives show at the top dose activity, positive = re-replication, hits mostly activators; hit rate 2.9% among 350,000; also: % of control where 0% means no effect; nearly all actives have a fitted effect of over 50% in size
An asterisk follows results filed as active; i = inactive; ? = inconclusive; . = no result given; ! = a repeat was not active; [ ] = another dose, or the depositor's remark. This is a sample that favours compounds with a hit; in the whole collection about 5.8% have one here. Unless noted, calls follow the shape of the dose curve; as a rule, active = well fitted curve in the direction sought with a large enough effect; inconclusive = small, poorly fitted or top-dose-only effect, or another doubt; inactive = no such curve, though single readings can be large; an effect the other way counts as inactive or inconclusive. Potency is read from the fitted curve at half-maximal effect.

SMILES	SW480 rereplic	ALOX12 inh	KB-3-1 cytotox	PINK1 expr mod	KB-V1 MDR tox	MCF10A rereplic
CC1OC(OC2C(O)CC(OC3C(O)CC(OC4CCC5(C)C(CC[C@@H]6[C@@H]5CCC5(C)C(C7=CC(=O)OC7)CCC65O)C4)OC3C)OC2C)CC(O)C1O (some centres not stated)	.	4.5%	.	.	.	.
OCCN1CCN(CCCN2c3ccccc3Sc3ccc(C(F)(F)F)cc32)CC1	?	?	i	-1.1%	?	23.1µM*!
CC(C)N(C)CC1CCN(C(=O)c2cn(Cc3ccccc3)c3ccccc23)CC1	.	14.3%	.	.	.	.
C=CCn1c(O)c(C(C)=NCc2cc(OC)cc(OC)c2)c(=O)[nH]c1=O	5.3%	-1.5%	5.17µM*	-2.1%	3.26µM*	?
COc1cc(C2c3cc4c(c(O)c3CC3COC(=O)C32)OCO4)cc(OC)c1O (configuration not stated)	.	?	0.0164µM*	3.3%	0.184µM*	.
Cc1c(C)n(O)c2ccc3nonc3c12	?	?	i	?	i	20.6µM*
Cc1nc2cc(-c3ccc(Cl)cc3)nn2c(C)c1CCC(=O)N1CCC2(CC1)OCCO2	-3.6%	?	i	10.5%	18.4µM*	14.0%
CC(C)(C)CN1CCCC2(CC(c3cccnc3)=NO2)C1 (configuration not stated)	.	3.2%[12.5 µM]	.	.	.	.
O=C(COc1ccccc1)N1CCN(C/C=C/c2ccccc2)CC1	13.9%	1.7%	i	-3.0%	16.4µM*	2.3%
CC1CN(C)C(C)(C)CC1(O)c1ccccc1 (configuration not stated)	?	0.6%	i	1.2%[38.3 µM]	i	16.4µM*
Nc1c(C(=O)NCCN2CCOCC2)c2nc3ccccc3nc2n1Cc1ccccc1	23.1µM*	?	i	3.3%	?	14.6µM*
CCOC(=O)c1c(C)n(Cc2ccccc2)c2ccc(OC)cc12	.	12.4%	.	.	.	.
C=C[C@H]1CN2CC[C@H]1C[C@@H]2CNS(=O)(=O)Cc1ccccc1	.	56.1%[176 µM]	.	.	.	.
Cc1cc(OC(=O)CCNC(=O)OC(C)(C)C)c2c3c(c(=O)oc2c1)CCC3	-12.5%	16.2%	i	1.2%[38.3 µM]	i	20.9%
CCOc1ccc(-c2c(C)n(-c3ccc(OCC)cc3)c3[n+]2CCCCC3)cc1	?	166.6%	1.64µM*	10µM*	i	?
O=[N+]([O-])c1ccc(NCc2ccccc2)c2ncccc12	.	-14.9%	.	.	.	.
Cc1ccc(C2(O)CC(C)N(C)CC2C)cc1 (configuration not stated)	-5.6%	-6.2%	i	-1.1%	i	1.2%
CSc1cc(-c2ccccc2)n(Cc2c(Cl)cccc2Cl)c(=O)c1C#N	0.3%	26.3%	3.26µM*	7.8%	?	?
CN(Cc1ccccc1)C[C@H]1CN2CC[C@H]1C[C@@H]2CNC(=O)Nc1ccccc1	.	-3.6%[176 µM]	.	.	.	.
CN(C)c1ccc(N=Nc2ccccc2)cc1	.	.	?	0.5%	?	.
C=CCn1c(O)c(C(C)=Nc2cccc(C(=O)O)c2)c(=O)[nH]c1=O	-12.4%	-0.5%	i	0.2%	i	1.2%
CC(C)CCNC(=O)c1c(N)n(CC2CCCO2)c2nc3ccccc3nc12 (configuration not stated)	5.17µM*	?	?	-0.6%	?	2.31µM*
O=Cc1cn(Cc2ccc([N+](=O)[O-])cc2)c2ccccc12	?	-1.9%	6.51µM*	2.8%	?	18.4µM*
Cc1ccc(-c2cc(-c3ccccc3)cc(-c3ccccc3)[n+]2-c2ccccc2)cc1	12.8%[9.22 µM]	?	?	?	i	23.1µM*
CC(Nc1ccc([N+](=O)[O-])c2cnccc12)C12CC3CC(CC(C3)C1)C2 (configuration not stated)	.	0.9%	.	.	.	.
SMILES	SW480 rereplic	ALOX12 inh	KB-3-1 cytotox	PINK1 expr mod	KB-V1 MDR tox	MCF10A rereplic
COc1ccc(CCNC(=O)c2c(N)n(CCN3CCOCC3)c3nc4ccccc4nc23)cc1	16.4µM*	0.0%	?	1.6%	?	?
COc1cc2c(c(OC)c1OC)-c1ccc(O)cc1C(NC(C)=O)CC2 (configuration not stated)	0.058µM*	-1.0%	?	10.5%	?	0.058µM*
CN=CNc1ccc(C)cc1C	.	0.4%[176 µM]	.	.	.	.
COc1cc2c(c(OC)c1OC)-c1ccc(O)c(=O)cc1[C@@H](NC(C)=O)CC2	18.4µM*	-11.2%	?	9.1%	?	16.4µM*
c1ccc2c(CN3CCOCC3)c[nH]c2c1	-33.0%	9.7%	i	2.5%	i	-3.3%
Nc1c(C(=O)NCCc2ccccc2)c2nc3ccccc3nc2n1CCN1CCOCC1	7.8%	-14.1%	i	3.4%[38.3 µM]	23.1µM*	1.3%
Cn1nc(-c2ccccc2)cc1[C@H]1CN2CC[C@H]1C[C@@H]2CNC(=O)c1ccco1	.	43.3%[176 µM]	.	.	.	.
Ic1ccccc1CN[C@@H]1C2CCN(CC2)[C@@H]1C(c1ccccc1)c1ccccc1	-1.6%	?	?	-0.5%	16.4µM*	?
Cc1ccc(Cn2cc(C=O)c3ccccc32)cc1	?	-0.9%	?	3.4%	?	?
COc1ccc(CN2CCN(C(=O)COc3cccc(C)c3)CC2)c(OC)c1	?	?	i	-0.8%	2.31µM*	18.7%
O=c1[nH]c(=O)n(Cc2ccccc2)c(O)c1C=NCCN1CCNCC1	6.51µM*	5.8%	i	2.9%[38.3 µM]	i	2.91µM*
COc1cc2c(cc1OCC1CCCC1)N(C(=O)C1CCC(C)CC1)CC21CCN(CC(=O)O)CC1 (configuration not stated)	.	5.4%	.	.	.	.
Cn1nc(-c2ccccc2)cc1[C@H]1CN2CC[C@H]1C[C@@H]2CNC(=O)N1CCOCC1	.	30.4%[176 µM]	.	.	.	.
Cn1nc(C(=O)N[C@@H]2COCC[C@@H]2OCc2cscn2)c2ccccc21	.	19.1%	.	.	.	.
O=c1oc2cccnc2n1CCS(=O)(=O)c1ccc(F)cc1	?	14.9%	i	0.7%	i	20.6µM*
COc1cccc(NP(=O)(Oc2ccccc2)Oc2ccccc2)c1	16.4µM*	-12.3%	5.8µM*	17.8%	i	3.26µM*
CCC(C)NC(=O)c1c(N)n(Cc2ccc3c(c2)OCO3)c2nc3ccccc3nc12 (configuration not stated)	?	12.0%	?	0.5%	?	?
